Source: PubChem BioAssay
Records with an inconclusive call do not appear. Active and inactive are the calls of the source.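 Rule for the calls, unless noted: active = GFP response, as percent of the DMSO control, above the screen-wide mean plus 3 SD, about 139; inconclusive = no response measured because the compound's own fluorescence interfered; inactive = the rest.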

Key:
[1] = yeast TOR pathway RPL19A-GFP modulators, primary screen, cell-based, S. cerevisiae, multiplex flow cytometry (AID 1862; in the data active = percent of DMSO control GFP below about 86%;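 note: lower values mimic rapamycin by blocking the RPL19A rise seen in DMSO cells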); conditions: S. cerevisiae RPL19A-GFP strain, flow cytometry fluorescence, 3 h; at 10 µM; stronger effect = lower value
[2] = modulators of MEP2-GFP levels in yeast, primary screen, S. cerevisiae, multiplex flow cytometry (AID 1867);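 note: median GFP channel fluorescence of barcode-gated MEP2-GFP cells measured by flow cytometry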; conditions: S. cerevisiae MEP2-GFP strain, 3 h, at 10 µM, stronger effect = higher value, 100% means same as DMSO wells
[3] = modulators of CIT2-GFP expression in yeast, primary screen, S. cerevisiae, GFP fusion, multiplex flow cytometry (AID 1870;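 active = percent response above a set limit, the screen-wide mean plus 3 SD, cut at about 130% in these data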;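 note: barcoded CIT2-GFP strain pooled with four other GFP strains with rapamycin as positive control; median GFP fluorescence per well over plate mean of DMSO wells so 100% = DMSO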); conditions: 3 h, at 10 µM, stronger effect = higher value
[4] = modulators of LAP4-GFP expression in yeast, primary screen, S. cerevisiae, multiplex flow cytometry (AID 1873;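 active = GFP signal, as percent of the solvent control, above the screen mean plus 3 SD, about 149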); conditions: 3 h, at 10 µM, stronger effect = higher value
[5] = modulators of AGP1-GFP expression in yeast TOR pathway, primary screen, cell-based, multiplex flow cytometry, S. cerevisiae (AID 1887;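 active = GFP signal above the screen-wide mean plus 3 SD, that is over about 124.5% of the solvent control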;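 note: AGP1-GFP fusion strain of S. cerevisiae within a five-strain barcoded multiplex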); conditions: 3 h, at 10 µM, stronger effect = higher value
[6] = RPL19A-GFP modulators, yeast TOR pathway, confirmation, cell-based, S. cerevisiae, flow cytometry, cherry picks, mother/daughter gates (AID 2270;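 active = GFP response below 50% of the DMSO control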); conditions: S. cerevisiae RPL19A-GFP strain, 3 h, at 10 µM, stronger effect = lower value, 100 = same GFP as DMSO wells
[7] = LAP4-GFP expression modulators in yeast, confirmation, cell-based, cherry picks, flow cytometry, mother/daughter gates (AID 2271;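 active = GFP response above 150% of the DMSO control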;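 note: ratio of sample to DMSO plate mean so 100% equals DMSO level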); conditions: S. cerevisiae LAP4-GFP strain, 3 h, at 10 µM, stronger effect = higher value, 100 means same as DMSO control
[8] = modulators of MEP2-GFP levels in yeast, confirmation, S. cerevisiae, flow cytometry GFP, cherry picks (AID 2272;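 active = GFP response above 150% of the DMSO control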;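 note: ratio of well signal to plate DMSO mean so 100% equals DMSO level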); conditions: S. cerevisiae MEP2-GFP strain, 3 h, at 10 µM, stronger effect = higher value
[9] = modulators of CIT2-GFP expression in yeast, confirmation, S. cerevisiae, GFP fusion, cherry picks, mother/daughter gates (AID 2274;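 active = GFP response above 150% of the DMSO level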); conditions: S. cerevisiae CIT2-GFP strain, flow cytometry, 3 h, at 10 µM, stronger effect = higher value
[10] = inhibitors of CD8+ T cell-vesicle binding, pilot screen, LFA-1/ICAM-1 modulator project, MLPCN validation set, flow cytometry (AID 2523;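 active = response below a set limit, under 55% cells CD8-positive and vesicle-bound, and CD8 cells' 90th-percentile brightness under 279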;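 for vesicle binding response: mean PE anti-B7-1 fluorescence of CD8+ cells relative to row control; 100% = QL9-loaded vesicles with DMSO vehicle in the same plate row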); conditions: 2C mouse CD8+ T cells, at 7 µM, stronger effect = lower value; double positive events: measured here: CD8+/vesicle+ event percentage
[11] = biological target: Integrin beta-1 (Homo sapiens) + Integrin alpha-4 (Homo sapiens) (UniProt P13612+P05556); assay: inhibition of HUTS-21 binding to VLA-4, pilot screen, VLA-4 allosteric modulator project, U937 cells, HUTS-21 mAb, flow cytometry, validation set (AID 2674;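 active = inhibition above 50%, about 3 SD of the validation set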;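 note: antibody binding induced by the VLA-4 ligand LDV present at three times its Kd; 0% = LDV ligand with antibody and no compound and 100% = antibody without LDV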); conditions: HUTS-21 LIBS mAb binding, at 6.7 µM, stronger effect = higher value, binding induced by LDV ligand
[12] = biological target: Beta-adrenergic receptor kinase 1 (Homo sapiens) (UniProt P25098); assay: GRK2 binders displacing RNA aptamer, biochemical, validation, human GRK2, bead flow cytometry (AID 488806;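 active = aptamer binding inhibition above 30%, about 3 SD of noise from non-fluorescent compounds; inactive = inhibition at or below 30%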); conditions: bead-bound GRK2, FAM-aptamer displacement, at 10 µM, stronger effect = higher value
[13] = biological target: Beta-2 adrenergic receptor (Homo sapiens) (UniProt P07550); assay: beta2AR agonists driving receptor internalization, pilot screen, cell-based, FAP fluorogen, flow cytometry, validation set (AID 504459;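 active = percent response above 42, roughly 3 SD of non-fluorescent test compounds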;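 note: agonist-driven loss of surface beta2AR via internalization measured by FAP dye flow cytometry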); conditions: Am2.2-beta2AR cells, FAP surface receptor flow cytometry; at 10 µM; stronger effect = higher value
[14] = biological target: AP-2 complex subunit beta (Homo sapiens) (UniProt P63010); assay: inhibitors of arrestin peptide binding to AP2, pilot screen, biochemical, validation set, GST-AP2 beads, flow cytometry (AID 504541;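 active = inhibition above 54%, about 3 SD of non-fluorescent compounds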;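 note: AP2 carries R879A mutation and is captured from E. coli lysate; bead-bound FITC arrestin peptide fluorescence measuring arrestin peptide binding to AP2; 0% = DMSO wells and 100% = excess unlabeled arrestin peptide control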); conditions: FITC arrestin peptide, at 10 µM, stronger effect = higher value, AP2 beta2 appendage fragment, R879A mutant
[15] = yeast V-ATPase proton transport modulators, S. cerevisiae, pHLuorin, HTS validation (AID 504600; in the data active = response above about 15%;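 note: plate controls were DMSO for no effect and reference compound for full effect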); conditions: S. cerevisiae pHLuorin cytosolic pH, at 10 µM, stronger effect = higher value
[16] = test system: anti-desmoglein-3 scFv antibody binding to human DSG3; assay: inhibitors of anti-DSG3 scFv binding to DSG3, pilot screen, biochemical, validation compound set, bead-based, flow cytometry (AID 588368;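 active = binding below the plate cutoff, the plate median minus 3 SD, with a reading above zero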;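 note: signal is the median channel fluorescence of bead-bound GFP antibody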); conditions: Protein G beads, DSG3-Fc, scFv-GFP binding, at 10 µM, stronger effect = lower value
[17] = inhibitors of fungal efflux pumps CDR1, CDR2, MDR1, pilot screen, validation compound set, multiplex, phenotypic (AID 588506;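 active = efflux inhibition above 0.42, the validation set average plus 4 SD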;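 note: Nile Red retained in cells so higher fluorescence means more efflux inhibition; 0 = negative control wells and 1 = enniatin B 25 µM full block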); conditions: S. cerevisiae pump-expressing triplex, Nile Red efflux flow cytometry; at 10 µM; stronger effect = higher value; the pumps come from Candida albicans
[18] = biological target: ATP-binding cassette sub-family B member 6 (Homo sapiens) (UniProt Q9NP58); assay: ABCB6 transporter inhibitors, pilot screen, K562-ABCB6 cells, flow cytometry, validation set (AID 588550;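 active = inhibition above the screen-wide mean plus 3 SD, about 51%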;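 note: 0% = DMSO wells and 100% = benzethonium chloride 70 µM positive control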); conditions: K562-ABCB6 porphyrin accumulation, 1 h, at 10 µM, stronger effect = higher value
[19] = promoters of myeloid differentiation in arrested cells, primary screen, cell-based, GFP/MAC1 double positive, flow cytometry, validation set (AID 588685;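 active = differentiation response of at least 50%, scaled between solvent and reference control, from cells with both markers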;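 note: compound exposure lasts four days before antibody staining and flow analysis; 0% = DMSO wells and 100% = 5 µM fulvestrant positive control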); conditions: ER-HoxA9 marrow cells, stronger effect = higher value, normalized: vehicle 0, fulvestrant 100
[20] = superoxide lowering in aged yeast cells, pilot screen, validation compound set (AID 2706;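 active = superoxide response below 65% of plate, a cut near 3 SD across the whole screen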;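 note: yeast exposed to compound for one week at 30 degrees C before staining; 100% = mean of all compound wells on the same plate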); conditions: S. cerevisiae aging, superoxide DHE fluorescence; at 10 µM; stronger effect = lower value
[21] = measured here: daughter cell gate
[22] = measured here: mother cell gate
[23] = measured here: daughter cell gate response
[24] = measured here: mother cell gate response

Sequence of ATP-binding cassette sub-family B member 6 (Homo sapiens) (Q9NP58 whole entry, looked up): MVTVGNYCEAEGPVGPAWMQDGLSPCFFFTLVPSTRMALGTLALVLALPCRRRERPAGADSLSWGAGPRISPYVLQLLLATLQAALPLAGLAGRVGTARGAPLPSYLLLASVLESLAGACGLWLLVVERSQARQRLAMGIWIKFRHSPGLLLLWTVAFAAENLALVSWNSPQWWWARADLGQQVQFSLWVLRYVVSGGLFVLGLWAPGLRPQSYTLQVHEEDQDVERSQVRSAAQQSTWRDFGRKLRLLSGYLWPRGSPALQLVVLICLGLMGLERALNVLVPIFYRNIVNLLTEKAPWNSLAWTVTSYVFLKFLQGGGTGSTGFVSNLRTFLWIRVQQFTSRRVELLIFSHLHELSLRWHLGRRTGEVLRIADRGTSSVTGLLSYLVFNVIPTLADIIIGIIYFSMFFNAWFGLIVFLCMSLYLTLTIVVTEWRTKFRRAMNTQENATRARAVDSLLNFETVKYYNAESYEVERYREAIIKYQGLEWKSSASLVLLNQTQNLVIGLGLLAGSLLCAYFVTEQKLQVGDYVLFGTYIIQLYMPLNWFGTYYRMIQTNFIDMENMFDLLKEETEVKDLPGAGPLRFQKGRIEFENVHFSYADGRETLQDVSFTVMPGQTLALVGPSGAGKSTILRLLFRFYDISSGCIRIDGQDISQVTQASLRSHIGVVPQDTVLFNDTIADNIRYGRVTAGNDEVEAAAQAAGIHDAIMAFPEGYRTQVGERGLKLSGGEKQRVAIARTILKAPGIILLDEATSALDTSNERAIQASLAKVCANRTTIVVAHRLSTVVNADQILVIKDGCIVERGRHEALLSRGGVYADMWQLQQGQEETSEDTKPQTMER
Sequence of Beta-adrenergic receptor kinase 1 (Homo sapiens) (P25098 whole entry, looked up): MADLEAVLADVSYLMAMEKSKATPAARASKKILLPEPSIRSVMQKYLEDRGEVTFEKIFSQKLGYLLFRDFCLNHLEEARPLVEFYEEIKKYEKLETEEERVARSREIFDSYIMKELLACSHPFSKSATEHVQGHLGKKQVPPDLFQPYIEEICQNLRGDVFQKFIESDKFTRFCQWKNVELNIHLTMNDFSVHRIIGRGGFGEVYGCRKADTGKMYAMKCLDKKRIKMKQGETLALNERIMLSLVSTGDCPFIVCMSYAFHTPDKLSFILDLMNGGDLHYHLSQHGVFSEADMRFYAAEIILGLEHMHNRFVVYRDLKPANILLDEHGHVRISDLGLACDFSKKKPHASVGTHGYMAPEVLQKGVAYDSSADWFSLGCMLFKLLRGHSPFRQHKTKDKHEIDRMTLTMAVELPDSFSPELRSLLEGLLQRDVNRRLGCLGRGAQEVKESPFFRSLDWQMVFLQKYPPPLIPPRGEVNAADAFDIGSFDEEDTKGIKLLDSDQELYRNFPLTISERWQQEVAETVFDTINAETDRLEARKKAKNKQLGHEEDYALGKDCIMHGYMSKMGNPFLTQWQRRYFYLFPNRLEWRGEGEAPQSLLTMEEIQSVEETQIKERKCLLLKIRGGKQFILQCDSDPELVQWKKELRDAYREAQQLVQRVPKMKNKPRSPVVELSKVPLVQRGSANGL
Sequence of Integrin beta-1 (Homo sapiens) + Integrin alpha-4 (Homo sapiens) (P05556 whole entry, looked up): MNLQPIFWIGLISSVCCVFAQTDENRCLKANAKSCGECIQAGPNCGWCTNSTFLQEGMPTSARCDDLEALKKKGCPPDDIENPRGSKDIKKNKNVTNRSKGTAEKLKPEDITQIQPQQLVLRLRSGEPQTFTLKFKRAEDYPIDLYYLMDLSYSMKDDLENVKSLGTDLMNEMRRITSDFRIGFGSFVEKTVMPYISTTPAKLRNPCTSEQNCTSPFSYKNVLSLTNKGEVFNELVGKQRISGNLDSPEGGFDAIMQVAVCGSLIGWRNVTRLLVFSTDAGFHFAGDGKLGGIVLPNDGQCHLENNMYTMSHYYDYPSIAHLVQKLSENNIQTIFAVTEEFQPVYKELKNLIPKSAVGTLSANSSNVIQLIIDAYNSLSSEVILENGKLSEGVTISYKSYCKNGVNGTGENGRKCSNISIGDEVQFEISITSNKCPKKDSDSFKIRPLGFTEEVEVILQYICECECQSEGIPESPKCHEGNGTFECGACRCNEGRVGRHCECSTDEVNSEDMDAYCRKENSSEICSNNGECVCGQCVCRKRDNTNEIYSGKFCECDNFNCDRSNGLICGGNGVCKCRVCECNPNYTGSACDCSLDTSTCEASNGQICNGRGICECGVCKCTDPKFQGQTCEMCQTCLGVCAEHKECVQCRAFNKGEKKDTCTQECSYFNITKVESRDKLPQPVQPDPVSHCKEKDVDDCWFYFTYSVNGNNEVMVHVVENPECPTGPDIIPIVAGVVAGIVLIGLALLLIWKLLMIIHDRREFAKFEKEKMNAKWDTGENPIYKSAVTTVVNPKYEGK
Sequence of Integrin beta-1 (Homo sapiens) + Integrin alpha-4 (Homo sapiens) (P13612 whole entry, looked up): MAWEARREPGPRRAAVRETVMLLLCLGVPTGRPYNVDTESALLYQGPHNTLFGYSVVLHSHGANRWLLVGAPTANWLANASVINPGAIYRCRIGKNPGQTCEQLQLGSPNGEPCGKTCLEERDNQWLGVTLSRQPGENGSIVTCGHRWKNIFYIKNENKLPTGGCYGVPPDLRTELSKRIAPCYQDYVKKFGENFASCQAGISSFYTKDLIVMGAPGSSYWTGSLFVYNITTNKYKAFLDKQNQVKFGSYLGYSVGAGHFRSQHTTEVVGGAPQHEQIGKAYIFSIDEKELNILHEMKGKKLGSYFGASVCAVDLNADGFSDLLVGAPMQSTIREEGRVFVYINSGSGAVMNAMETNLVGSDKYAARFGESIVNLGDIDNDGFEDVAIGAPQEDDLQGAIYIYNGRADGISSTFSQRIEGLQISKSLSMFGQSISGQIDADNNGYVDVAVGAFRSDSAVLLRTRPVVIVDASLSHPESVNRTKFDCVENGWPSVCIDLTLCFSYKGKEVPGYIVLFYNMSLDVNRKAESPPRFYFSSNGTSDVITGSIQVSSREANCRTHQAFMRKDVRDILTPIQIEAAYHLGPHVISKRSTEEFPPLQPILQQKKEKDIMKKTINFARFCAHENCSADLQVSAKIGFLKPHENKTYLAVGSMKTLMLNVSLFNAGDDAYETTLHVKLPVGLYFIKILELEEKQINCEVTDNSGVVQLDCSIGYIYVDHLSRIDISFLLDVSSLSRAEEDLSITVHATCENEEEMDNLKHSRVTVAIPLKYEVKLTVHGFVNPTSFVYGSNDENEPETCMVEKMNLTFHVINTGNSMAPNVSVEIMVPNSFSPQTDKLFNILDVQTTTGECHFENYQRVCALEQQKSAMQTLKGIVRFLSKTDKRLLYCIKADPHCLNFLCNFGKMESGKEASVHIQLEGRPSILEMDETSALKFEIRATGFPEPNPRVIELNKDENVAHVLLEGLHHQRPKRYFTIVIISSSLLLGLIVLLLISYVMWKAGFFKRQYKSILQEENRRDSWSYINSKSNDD
Sequence of AP-2 complex subunit beta (Homo sapiens) (P63010 whole entry, looked up, the tested form may be a part, one chain of several): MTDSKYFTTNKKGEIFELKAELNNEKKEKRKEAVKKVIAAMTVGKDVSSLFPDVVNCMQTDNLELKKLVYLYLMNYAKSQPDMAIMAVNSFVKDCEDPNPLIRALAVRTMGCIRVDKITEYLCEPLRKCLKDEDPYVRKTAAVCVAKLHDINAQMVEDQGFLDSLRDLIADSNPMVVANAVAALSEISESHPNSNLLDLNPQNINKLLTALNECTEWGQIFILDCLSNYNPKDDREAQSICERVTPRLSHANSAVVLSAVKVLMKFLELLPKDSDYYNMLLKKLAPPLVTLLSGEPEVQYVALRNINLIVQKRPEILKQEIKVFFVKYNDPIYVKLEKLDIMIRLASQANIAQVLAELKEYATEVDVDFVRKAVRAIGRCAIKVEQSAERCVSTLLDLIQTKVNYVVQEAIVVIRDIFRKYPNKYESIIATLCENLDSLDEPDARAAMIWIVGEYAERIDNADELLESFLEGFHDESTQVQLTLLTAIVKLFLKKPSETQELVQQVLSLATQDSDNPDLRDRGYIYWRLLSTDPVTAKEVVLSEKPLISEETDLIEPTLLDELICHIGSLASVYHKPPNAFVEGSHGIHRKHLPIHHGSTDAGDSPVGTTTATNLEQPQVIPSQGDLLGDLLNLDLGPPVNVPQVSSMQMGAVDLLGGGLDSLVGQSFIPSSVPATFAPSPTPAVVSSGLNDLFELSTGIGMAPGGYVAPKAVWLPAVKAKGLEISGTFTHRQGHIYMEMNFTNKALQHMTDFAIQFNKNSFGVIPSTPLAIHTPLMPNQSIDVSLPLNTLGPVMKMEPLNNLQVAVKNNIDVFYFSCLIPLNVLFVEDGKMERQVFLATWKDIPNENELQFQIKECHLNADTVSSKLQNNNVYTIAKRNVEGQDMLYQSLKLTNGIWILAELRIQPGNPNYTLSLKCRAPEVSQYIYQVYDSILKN
Sequence of Beta-2 adrenergic receptor (Homo sapiens) (P07550 whole entry, looked up): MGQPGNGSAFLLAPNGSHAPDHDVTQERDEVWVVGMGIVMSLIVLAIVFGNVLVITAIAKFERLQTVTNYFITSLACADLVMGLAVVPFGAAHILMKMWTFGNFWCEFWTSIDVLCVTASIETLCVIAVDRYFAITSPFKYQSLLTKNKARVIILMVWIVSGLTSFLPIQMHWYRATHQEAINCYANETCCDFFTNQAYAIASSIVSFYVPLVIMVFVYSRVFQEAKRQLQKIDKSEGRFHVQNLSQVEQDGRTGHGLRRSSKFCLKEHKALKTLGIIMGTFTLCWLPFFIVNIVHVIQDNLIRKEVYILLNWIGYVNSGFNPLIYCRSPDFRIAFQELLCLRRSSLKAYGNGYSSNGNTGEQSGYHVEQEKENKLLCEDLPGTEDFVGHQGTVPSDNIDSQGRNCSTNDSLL

CC(=O)O[C@]1(C(C)=O)CC[C@H]2[C@@H]3C[C@H](C)C4=CC(=O)CC[C@]4(C)[C@H]3CC[C@@]21C
97.9%: GFP response relative to DMSO [7, 23]
101%: GFP response, % of DMSO [9, 22]
63.9%: double positive events [10]
102%: GFP response, % of DMSO [9, 21]
97.2%: GFP response vs DMSO [6, 22]
98.5%: GFP response relative to DMSO [7, 24]
inactive: percent of DMSO control GFP [1] 98.4% | GFP response vs DMSO [2] 106% | percent response of DMSO control [3] 90.8% | GFP response vs DMSO [4] 84.8% | GFP response, % of DMSO [5] 95.7% | GFP response vs DMSO [6] 94.3% | GFP response relative to DMSO [7] 98.8% | GFP response vs DMSO [8] 93.3% | GFP response, % of DMSO [9] 101% | vesicle binding response [10] 241% | inhibition [11] -3.57% | aptamer binding inhibition [12] -1% | response [13] 3.07% | inhibition [14] -9.79% | response [15] -0.42% | binding (% of control) [16] 100% | efflux inhibition (fraction of control) [17] 0.08 | inhibition [18] 20% | differentiation response [19] 10%
95.7%: GFP response vs DMSO [6, 21]

CC(=O)[C@H]1CC[C@H]2[C@@H]3CCC4=CC(=O)CC[C@]4(C)[C@H]3[C@H](O)C[C@]12C
98.5%: GFP response relative to DMSO [7, 24]
inactive: percent of DMSO control GFP [1] 93% | percent response of DMSO control [3] 99.2% | GFP response vs DMSO [4] 85.3% | GFP response, % of DMSO [5] 93.3% | GFP response vs DMSO [6] 99.1% | GFP response relative to DMSO [7] 100% | GFP response vs DMSO [8] 97.5% | GFP response, % of DMSO [9] 101% | vesicle binding response [10] 64.9% | inhibition [11] -20.7% | superoxide response (% of plate) [20] 109% | aptamer binding inhibition [12] 3% | response [13] 0.15% | inhibition [14] 16.3% | response [15] -2.3% | binding (% of control) [16] 97.4% | efflux inhibition (fraction of control) [17] 0.12 | inhibition [18] 2% | differentiation response [19] 4.09%
57.7%: double positive events [10]
99.1%: GFP response, % of DMSO [9, 22]
99.7%: GFP response vs DMSO [6, 22]
active: GFP response vs DMSO [2] 147%
99.3%: GFP response vs DMSO [6, 21]
102%: GFP response relative to DMSO [7, 23] | GFP response, % of DMSO [9, 21]

N#C/C(C(N)=O)=c1/ccc2c(c1)N1C3=C(CCCC3)CC3CCCCC31N=2 (stereo not given)
89.3%: GFP response, % of DMSO [9, 22]
123%: GFP response relative to DMSO [7, 24]
85.2%: GFP response, % of DMSO [9, 21]
59.5%: double positive events [10]
inactive: percent of DMSO control GFP [1] 104% | GFP response vs DMSO [2] 113% | percent response of DMSO control [3] 94.5% | GFP response, % of DMSO [5] 105% | GFP response vs DMSO [6] 92.7% | GFP response relative to DMSO [7] 118% | GFP response vs DMSO [8] 101% | GFP response, % of DMSO [9] 88.9% | vesicle binding response [10] 108% | inhibition [11] -74.8% | superoxide response (% of plate) [20] 92.3% | aptamer binding inhibition [12] -5% | response [13] 5.12% | inhibition [14] 46.9% | response [15] -2.62% | binding (% of control) [16] 98.3% | efflux inhibition (fraction of control) [17] 0.37 | inhibition [18] -58% | differentiation response [19] -16.3%
active: GFP response vs DMSO [4] 170%
115%: GFP response relative to DMSO [7, 23]
93.3%: GFP response vs DMSO [6, 22]
88.8%: GFP response vs DMSO [6, 21]
